# Test results published in PubChem BioAssay (EPA / NIEHS).
# The source made the active and inactive calls. Rule for the calls: active = hit-call score of the fitted dose curve at least 0.9, where 1 is the maximum; inactive = score below 0.9.
# Read-out: Paternally Expressed 10 (PEG10), PEG10 (gene 23089)
# Test: LTEA_HepaRG_PEG10: Life Technologies and Expression Analysis (LTEA) Assay for Paternally Expressed 10 (PEG10) using HepaRG (AID 2283520);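 for AC50: differentiated HepaRG human liver cells in serum-free induction medium with 0.5% DMSO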
# Settings: mRNA level, 48 h; actives raise or lower the signal
# Summary of the method: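 HepaRG, 48 h post-plating → serum-free induction medium → 48 h chemical exposure (duplicate, 8-pt, max 100 uM, half-log, 0.5% DMSO) → lysis in RLT → TaqMan qRT-PCR for PEG10, ACTB/GAPDH/POLR2A normalisation.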
# Nuclear factor NF-kappa-B p105 subunit (Homo sapiens), sequence (P19838 whole entry, looked up): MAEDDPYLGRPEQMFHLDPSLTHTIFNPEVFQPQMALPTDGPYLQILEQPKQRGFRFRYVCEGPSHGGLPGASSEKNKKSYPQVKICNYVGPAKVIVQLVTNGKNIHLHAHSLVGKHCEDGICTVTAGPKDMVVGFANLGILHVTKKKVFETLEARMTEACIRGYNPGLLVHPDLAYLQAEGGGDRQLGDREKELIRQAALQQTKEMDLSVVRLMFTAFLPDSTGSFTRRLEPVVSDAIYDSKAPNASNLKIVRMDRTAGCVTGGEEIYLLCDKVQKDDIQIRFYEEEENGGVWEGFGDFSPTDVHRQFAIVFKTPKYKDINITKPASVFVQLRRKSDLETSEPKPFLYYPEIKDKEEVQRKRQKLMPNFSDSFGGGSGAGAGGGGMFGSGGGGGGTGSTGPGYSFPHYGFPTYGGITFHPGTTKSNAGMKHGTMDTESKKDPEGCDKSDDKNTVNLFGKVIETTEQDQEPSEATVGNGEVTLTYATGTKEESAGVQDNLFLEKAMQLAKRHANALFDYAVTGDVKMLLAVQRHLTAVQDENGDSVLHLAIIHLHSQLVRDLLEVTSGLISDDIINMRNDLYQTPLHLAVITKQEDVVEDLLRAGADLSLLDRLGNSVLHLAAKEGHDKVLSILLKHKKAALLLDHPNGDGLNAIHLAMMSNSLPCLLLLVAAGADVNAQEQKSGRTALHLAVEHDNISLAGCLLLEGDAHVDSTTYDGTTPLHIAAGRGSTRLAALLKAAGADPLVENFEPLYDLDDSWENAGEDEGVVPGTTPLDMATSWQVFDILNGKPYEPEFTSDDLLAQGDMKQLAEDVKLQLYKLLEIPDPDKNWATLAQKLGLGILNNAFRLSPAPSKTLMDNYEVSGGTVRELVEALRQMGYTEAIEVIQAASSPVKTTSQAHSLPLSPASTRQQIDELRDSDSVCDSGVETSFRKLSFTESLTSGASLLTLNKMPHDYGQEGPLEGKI
Compound,outcome,AC50
Nc1cc2c3c(c1)C(c1ccccc1)=N[C@@H](NC(=O)c1cccnc1)C(=O)N3CC2,inactive,–
c1nc[nH]n1,inactive,–
CCC(C)(C)c1ccc(O)cc1,inactive,–
CCOP(=S)(OCC)SCSCC,inactive,–
CCNc1nc(Cl)nc(NC(C)(C)C)n1,–,17.4 µM (active)
CCOC(=O)c1ccccc1C(=O)OCC,inactive,–
CCOP(=S)(Oc1ccc([N+](=O)[O-])cc1)c1ccccc1 (stereo unspecified),inactive,–
Nc1ccc(Cl)cc1,inactive,–
Cc1ccc(N)cc1N,inactive,–
CCOc1ccc(C(C)(C)COCc2cccc(Oc3ccccc3)c2)cc1,inactive,–
ClC1=C(Cl)C2(Cl)C3C(Cl)C(Cl)CC3C1(Cl)C2(Cl)Cl (stereo unspecified),–,2.31 µM (active)
CCCCN(CCCC)N=O,inactive,–
c1ccc(OP(Oc2ccccc2)Oc2ccccc2)cc1,inactive,–
CCC1(c2ccccc2)C(=O)N=C(O)NC1=O (stereo unspecified),inactive,–
Cc1cccc(N)c1,inactive,–
CC(C)(C)OOC(C)(C)C,inactive,–
CCCCCCCc1ccc(O)cc1,inactive,–
ClC(Cl)c1ccccc1,inactive,–
CCCCN(CCCC)SN(C)C(=O)Oc1cccc2c1OC(C)(C)C2,inactive,–
c1cc2c3c(cccc3c1)CC2,inactive,–
CN(C)C(=O)Cl,inactive,–

# Read-out: Nuclear factor NF-kappa-B p105 subunit (Homo sapiens) (UniProt P19838)
# Test: LTEA_HepaRG_NFKB1: Life Technologies and Expression Analysis (LTEA) Assay for Nuclear Factor Kappa B Subunit 1 (NFKB1) using HepaRG (AID 2283521);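 note: differentiated human HepaRG liver cells in serum-free induction medium; TaqMan qRT-PCR transcript normalised to ACTB GAPDH and POLR2A housekeeping genes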
# Settings: mRNA level, 48 h; actives raise or lower the signal
# Summary of the method: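 HepaRG, 48 h exposure; 8-pt half-log series from 100 uM in 0.5% DMSO; duplicates. Readout: NFKB1 mRNA by qRT-PCR (Fluidigm arrays), housekeeping-normalized. Gain/loss fit vs DMSO baseline.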
row,Compound,outcome
1,Nc1cc2c3c(c1)C(c1ccccc1)=N[C@@H](NC(=O)c1cccnc1)C(=O)N3CC2,inactive
2,c1nc[nH]n1,inactive
3,CCC(C)(C)c1ccc(O)cc1,inactive
4,CCOP(=S)(OCC)SCSCC,inactive
5,CCNc1nc(Cl)nc(NC(C)(C)C)n1,inactive
6,CCOC(=O)c1ccccc1C(=O)OCC,inactive
7,CCOP(=S)(Oc1ccc([N+](=O)[O-])cc1)c1ccccc1 (stereo unspecified),inactive
8,Cc1ccc(N)cc1N,inactive
9,CCOc1ccc(C(C)(C)COCc2cccc(Oc3ccccc3)c2)cc1,inactive
10,ClC1=C(Cl)C2(Cl)C3C(Cl)C(Cl)CC3C1(Cl)C2(Cl)Cl (stereo unspecified),inactive
11,CCCCN(CCCC)N=O,inactive
12,c1ccc(OP(Oc2ccccc2)Oc2ccccc2)cc1,inactive
13,CCC1(c2ccccc2)C(=O)N=C(O)NC1=O (stereo unspecified),inactive
14,Cc1cccc(N)c1,inactive
15,CC(C)(C)OOC(C)(C)C,inactive
16,CCCCCCCc1ccc(O)cc1,inactive
17,ClC(Cl)c1ccccc1,inactive
18,CCCCN(CCCC)SN(C)C(=O)Oc1cccc2c1OC(C)(C)C2,inactive
19,c1cc2c3c(cccc3c1)CC2,inactive
20,CN(C)C(=O)Cl,inactive
